The supplement of paper PMC3484114
± gives the standard deviation.

These molecules were tested on OVCAR-3-derived ovarian cancer stem-like cells (spheroids) (assay: cell growth relative to untreated control; higher = more growth (less inhibition)). Settings: 2.29 µM; 96 h.
Method in brief: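 Stem-like cells derived from OVCAR-3 spheroids were dissociated with trypsin and seeded at 50,000 cells/mL in stem cell medium in ultra-low attachment 96-well plates, then preincubated for 24 h. Each compound was added at 2.29 uM to 4 replicate wells and left for 96 h at 37°C, 5% CO2. Viability came from TOX8 resazurin fluorescence (ex 560/em 590 nm) read after 4 h. Percent growth was expressed relative to untreated wells, after blank subtraction and removal of outliers by the Grubbs test.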
In the case of `CC1=C2C(=CO[C@H](C)[C@H]2C)C(=O)C(C(=O)O)=C1O`, the cell growth is reported as 112 ± 18%.
Molecule `COc1ccc2nc(C)cc(NCCCCCCCCCNc3cc(C)nc4ccc(OC)cc34)c2c1` has a cell growth of 75.9 ± 37%.
Work on `O=[N+]([O-])c1cc(C(F)(F)F)cc([N+](=O)[O-])c1CCl` yielded a cell growth of 38.4 ± 11%.
Work on `COc1cc(/C=C(\OC(C)=O)c2ccc3c(c2)OCO3)cc(OC)c1OC` yielded a cell growth of 162 ± 58%.
Work on `CCn1c(O)c(C=Nc2ccccc2)s/c1=N/Nc1ncc(CC(=O)Nc2ccccc2C)s1` yielded a cell growth of 95.9 ± 16%.
Work on `NC1=NCN([C@@H]2O[C@H](CO)[C@@H](O)[C@H]2O)C(=O)N1` yielded a cell growth of 85.8 ± 11%.
`Cc1ccc(S(=O)(=O)NC(=O)NC2=NC(C)(C)N(c3ccc(Cl)c(Cl)c3)C(N)=N2)cc1` was tested, and the cell growth was 84.1 ± 23%.
For `C=CC(=O)N1C/C(=C\c2ccc(Cl)cc2)C(=O)/C(=C/c2ccc(Cl)cc2)C1`, the cell growth was 59.7 ± 22%.
Work on `COc1cc(C(O)CCBr)c(OC)cc1C` (centres undefined) yielded a cell growth of 86.9 ± 26%.
`CC(=O)N=C1N(/C=C2\C(=O)Oc3ccccc3C2=O)C(=O)/C(=C/c2ccccc2Cl)N1C` was tested, and the cell growth was 122 ± 43%.
`O=C1C(Br)=C(Br)C(=O)c2ccccc21` was tested, and the cell growth was 3.3 ± 4%.
`COc1cc(C[C@H]2c3cc(OC)c(OC)cc3CCN2C)c(Oc2cc3c(cc2OC)-c2c(OC)c(OC)cc4c2[C@H](C3)N(C)CC4)cc1OC` was tested, and the cell growth was 77.8 ± 11%.
Molecule `CN(C)/N=N/c1nc[nH]c1C(N)=O` has a cell growth of 164 ± 14%.
With `CS(=O)(=O)c1nc(N)nc2nc[nH]c12` the cell growth was 99.3 ± 19%.
Work on `CC(=O)OCc1cc(=O)n(C)c2c3c4c(cc12)c(C)cc(=O)n4CO3` yielded a cell growth of 95.1 ± 21%.
With `OCC1OC(n2cnc3c(SCc4ccccc4)ncnc32)C(O)C1O` (centres undefined) the cell growth was 118 ± 33%.
Molecule `CCCCOCc1cc(CN2CCN(C)CC2)c(O)c2ncccc12` has a cell growth of 85.3 ± 33%.
`CC1=CC(C)(C)N=C2SC(c3ccc(N)cc3)=NN12` gave a cell growth of 112 ± 28%.
`O=C1C(=O)c2ccccc2C(O)=C1CC=C(Cl)Cl` showed a cell growth of 92.3 ± 30%.
Molecule `CC(=O)c1sc2[n+](c1C)C(=O)/C(=C\c1ccccc1Cl)S2` has a cell growth of 99.4 ± 17%.
`Cc1cc(N(C)C)ccc1N=Nc1ccc2ncccc2c1` showed a cell growth of 83.2 ± 6.3%.
`Cc1ccc([N+](=O)[O-])cc1NC(=O)c1cccc([N+](=O)[O-])c1O` was tested, and the cell growth was 146 ± 41%.
Work on `O=C(CC(=O)C(F)(F)F)c1csc2ccccc12` yielded a cell growth of 93.5 ± 13%.
`CCOC(=O)C1=C(C)NC(=S)NC1c1ccccc1` (centres undefined) showed a cell growth of 103 ± 12%.
`NC(N)=NCCCS(=O)(=O)Nc1ccc(Nc2c3ccccc3nc3cc([N+](=O)[O-])ccc23)cc1` gave a cell growth of 127 ± 32%.
In the case of `CCCCCCCCCCCCCCCCCCOP(=O)([O-])OCC[N+](C)(C)C`, the cell growth is reported as 51.1 ± 16%.
`CC(C)[Si]1(C(C)C)OCC2OC(n3cnc4c(N)ncnc43)C(N)C2O[Si](C(C)C)(C(C)C)O1` (centres undefined) gave a cell growth of 85.1 ± 22%.
Work on `Cc1c2ccc3ccccc3c2c[n+]2ccccc12` yielded a cell growth of 88.9 ± 14%.
Work on `Cc1c2ccncc2cc2c1[nH]c1ccccc12` yielded a cell growth of 101 ± 20%.
For `COc1ccc(NC(=O)C(=O)/C=C(\O)c2ccccc2)cc1`, the cell growth was 107 ± 46%.
In the case of `N#CCCN(c1ccc(C=O)cc1)S(=O)(=O)c1ccccc1`, the cell growth is reported as 116 ± 22%.
For `C=C1C(=O)OC2C1CC1OC2C(C)CCC/C(C)=C\CCC1(C)O` (centres undefined), the cell growth was 115 ± 10%.
`O=C1c2ccccc2C(=O)C1C(c1ccc([N+](=O)[O-])cc1)C1C(=O)c2ccccc2C1=O` gave a cell growth of 83.3 ± 24%.
`C[C@@H]1CC[C@H]2C(C)(C)[C@H]3C[C@@]12CC[C@@]3(C)O` showed a cell growth of 48.3 ± 7%.
Work on `CCOC(=O)CCc1c(C)c2c(O)cc(O)cc2oc1=O` yielded a cell growth of 100 ± 21%.
In the case of `CC(C)CCCCCCCCCCCCC(=O)NCC(=O)N[C@@H]1[C@@H](O)[C@H](O)[C@@H](Nc2ncnc3nc[nH]c23)O[C@H]1[C@@H](O)CO`, the cell growth is reported as 13.2 ± 4.3%.
Molecule `CCOC(=O)CNC(=O)NC12CC3CC(CC(C3)C1)C2` has a cell growth of 95.4 ± 18%.
Work on `NCCCNCCCCNCCCN` yielded a cell growth of 141 ± 34%.
Molecule `Cc1cc(Cl)ccc1N1C(=O)C(=O)C(c2nc3ccccc3o2)C(=O)C1=O` has a cell growth of 134 ± 53%.
